{"source": "the OligoGym collection", "assay_in_all_cases": "pooled miR-30 sensor sort-seq; sequence = guide strand", "settings_in_all_cases": "shRNA", "key": {"[1]": {"target": "NCR3"}, "[2]": {"target": "NCF1"}, "[3]": {"target": "NCSTN"}, "[4]": {"target": "NCAPG2"}, "[5]": {"target": "NMD3"}, "[6]": {"target": "NMNAT2"}, "[7]": {"target": "NMRAL1"}, "[8]": {"target": "NLRP9"}}}
{"sequence": "AAGCTGACAGCATAGAATCCAG", "values": [{"measurement": "sensor-assay potency score (higher = more potent)", "setting": "[1]", "value": -0.853}]}
{"sequence": "AACATGTACACATAGTGCTGGC", "values": [{"measurement": "sensor-assay potency score (higher = more potent)", "setting": "[2]", "value": -0.578}]}
{"sequence": "TGAGTCAACATTCTCTAACTGC", "values": [{"measurement": "sensor-assay potency score (higher = more potent)", "setting": "[3]", "value": 0.0625}]}
{"sequence": "TAGCATGCTCCACACATTGTAA", "values": [{"measurement": "sensor-assay potency score (higher = more potent)", "setting": "[3]", "value": -1.37}]}
{"sequence": "TTCCGCTTGGTGCTCTCGCTGC", "values": [{"measurement": "sensor-assay potency score (higher = more potent)", "setting": "[2]", "value": -1}]}
{"sequence": "TTAAACAGGAGCAAGAAGCTTC", "values": [{"measurement": "sensor-assay potency score (higher = more potent)", "setting": "[3]", "value": -0.218}]}
{"sequence": "ATGTTCTTTCTCCACCACCAGC", "values": [{"measurement": "sensor-assay potency score (higher = more potent)", "setting": "[1]", "value": -2.11}]}
{"sequence": "TCGAGCTCGAAGAAATCGCTGC", "values": [{"measurement": "sensor-assay potency score (higher = more potent)", "setting": "[3]", "value": 0.0428}]}
{"sequence": "TAAGGTTTTATGGAACTCGTAG", "values": [{"measurement": "sensor-assay potency score (higher = more potent)", "setting": "[2]", "value": 0.251}]}
{"sequence": "TTTTTTGTCTGGTTGTCCGTGG", "values": [{"measurement": "sensor-assay potency score (higher = more potent)", "setting": "[2]", "value": 0.905}]}
{"sequence": "TCTCGGAACCACGTGACGGAGC", "values": [{"measurement": "sensor-assay potency score (higher = more potent)", "setting": "[1]", "value": -0.976}]}
{"sequence": "TTTGTCTGGTTGTCCGTGGGGA", "values": [{"measurement": "sensor-assay potency score (higher = more potent)", "setting": "[2]", "value": 0.0821}]}
{"sequence": "TATTGGGTGAATGACAGTGTTC", "values": [{"measurement": "sensor-assay potency score (higher = more potent)", "setting": "[1]", "value": -1.59}]}
{"sequence": "TAGAACTCTGTAGTTTTCGTTC", "values": [{"measurement": "sensor-assay potency score (higher = more potent)", "setting": "[4]", "value": -0.463}]}
{"sequence": "TAAGCAATGACGAATAACGTGA", "values": [{"measurement": "sensor-assay potency score (higher = more potent)", "setting": "[4]", "value": 0.14}]}
{"sequence": "AAGACAAACATGACATTGCGGG", "values": [{"measurement": "sensor-assay potency score (higher = more potent)", "setting": "[3]", "value": -0.588}]}
{"sequence": "TTCATCTGACAGAACCACCAAC", "values": [{"measurement": "sensor-assay potency score (higher = more potent)", "setting": "[2]", "value": -0.468}]}
{"sequence": "TAGATCTCGGTGAAGCGCCGGT", "values": [{"measurement": "sensor-assay potency score (higher = more potent)", "setting": "[2]", "value": 0.272}]}
{"sequence": "TCTGACAGAACCACCAACCGCT", "values": [{"measurement": "sensor-assay potency score (higher = more potent)", "setting": "[2]", "value": 0.511}]}
{"sequence": "TTGGTGCTCTCGCTGCAGCGGT", "values": [{"measurement": "sensor-assay potency score (higher = more potent)", "setting": "[2]", "value": -1.07}]}
{"sequence": "TGGAACTCGTAGATCTCGGTGA", "values": [{"measurement": "sensor-assay potency score (higher = more potent)", "setting": "[2]", "value": 0.128}]}
{"sequence": "TCCAGGTCAGACATTTGCCCTG", "values": [{"measurement": "sensor-assay potency score (higher = more potent)", "setting": "[1]", "value": -1.34}]}
{"sequence": "TAGCTGAGGATGTTCTTTCTCC", "values": [{"measurement": "sensor-assay potency score (higher = more potent)", "setting": "[1]", "value": -0.477}]}
{"sequence": "TTATGGAACTCGTAGATCTCGG", "values": [{"measurement": "sensor-assay potency score (higher = more potent)", "setting": "[2]", "value": -0.843}]}
{"sequence": "TACTGTACAACATAAGTGGTGT", "values": [{"measurement": "sensor-assay potency score (higher = more potent)", "setting": "[3]", "value": 0.405}]}
{"sequence": "TTCCATATTGTCTTCACCCTGG", "values": [{"measurement": "sensor-assay potency score (higher = more potent)", "setting": "[4]", "value": -0.0247}]}
{"sequence": "TTCCAGGTCAGACATTTGCCCT", "values": [{"measurement": "sensor-assay potency score (higher = more potent)", "setting": "[1]", "value": -1.63}]}
{"sequence": "TGGAACCACCTCATCTCGGAAC", "values": [{"measurement": "sensor-assay potency score (higher = more potent)", "setting": "[1]", "value": -1.16}]}
{"sequence": "TTTTGCAGGTACATGGACGGGA", "values": [{"measurement": "sensor-assay potency score (higher = more potent)", "setting": "[2]", "value": 0.437}]}
{"sequence": "TTCCACTGTATTTCTCTGCAGT", "values": [{"measurement": "sensor-assay potency score (higher = more potent)", "setting": "[3]", "value": 0.342}]}
{"sequence": "TTCTTTCTCCACCACCAGCCGA", "values": [{"measurement": "sensor-assay potency score (higher = more potent)", "setting": "[1]", "value": -1.65}]}
{"sequence": "TTTACCTGCATTAATAACCAGG", "values": [{"measurement": "sensor-assay potency score (higher = more potent)", "setting": "[4]", "value": -0.888}]}
{"sequence": "TTGGAGTAAACACCAAACCCAT", "values": [{"measurement": "sensor-assay potency score (higher = more potent)", "setting": "[3]", "value": -1.26}]}
{"sequence": "TTGATGGTGAAAGTAACTCAGA", "values": [{"measurement": "sensor-assay potency score (higher = more potent)", "setting": "[4]", "value": -1.15}]}
{"sequence": "TCTTTCTCCACCACCAGCCGAG", "values": [{"measurement": "sensor-assay potency score (higher = more potent)", "setting": "[1]", "value": -1.09}]}
{"sequence": "TTTGCCCTGGTAATAGACGGTG", "values": [{"measurement": "sensor-assay potency score (higher = more potent)", "setting": "[1]", "value": -0.728}]}
{"sequence": "TTCTGAGCAGAACTTGTGCTGA", "values": [{"measurement": "sensor-assay potency score (higher = more potent)", "setting": "[4]", "value": -0.264}]}
{"sequence": "ACTCTGCACACGTAGATGCTGG", "values": [{"measurement": "sensor-assay potency score (higher = more potent)", "setting": "[1]", "value": -1.18}]}
{"sequence": "TTGTCGTGGAGACTGTATCTGA", "values": [{"measurement": "sensor-assay potency score (higher = more potent)", "setting": "[4]", "value": -0.323}]}
{"sequence": "TATATCTTCCTCTCCACTGAGT", "values": [{"measurement": "sensor-assay potency score (higher = more potent)", "setting": "[3]", "value": -0.425}]}
{"sequence": "TCAGCCTGAACTGTGTCGCTGA", "values": [{"measurement": "sensor-assay potency score (higher = more potent)", "setting": "[3]", "value": 0.319}]}
{"sequence": "TTGAAGGATAGCACCATTCATC", "values": [{"measurement": "sensor-assay potency score (higher = more potent)", "setting": "[5]", "value": -0.92}]}
{"sequence": "TTTATTTCTAAAGGAAACCTAA", "values": [{"measurement": "sensor-assay potency score (higher = more potent)", "setting": "[6]", "value": -0.873}]}
{"sequence": "TTTGCTGCCTTCTTCCTAGGGT", "values": [{"measurement": "sensor-assay potency score (higher = more potent)", "setting": "[7]", "value": 0.121}]}
{"sequence": "TTGGTAATGAACATTGAGCAAA", "values": [{"measurement": "sensor-assay potency score (higher = more potent)", "setting": "[8]", "value": -1.26}]}
{"sequence": "TTTCCTTTGTTTCATTTCCTGG", "values": [{"measurement": "sensor-assay potency score (higher = more potent)", "setting": "[6]", "value": -0.769}]}
{"sequence": "TTTTTGAGCTTTTACATCCAGA", "values": [{"measurement": "sensor-assay potency score (higher = more potent)", "setting": "[5]", "value": -0.415}]}
{"sequence": "TTGATATCATTCCAGCACCTGC", "values": [{"measurement": "sensor-assay potency score (higher = more potent)", "setting": "[5]", "value": -1.29}]}
{"sequence": "TAGTCAAACACTGATACCCCAA", "values": [{"measurement": "sensor-assay potency score (higher = more potent)", "setting": "[6]", "value": -0.77}]}
{"sequence": "TCTATAGACACATTCTAGCATC", "values": [{"measurement": "sensor-assay potency score (higher = more potent)", "setting": "[8]", "value": -0.783}]}
{"sequence": "TTTGCTTTCAGGTCCCACCTGG", "values": [{"measurement": "sensor-assay potency score (higher = more potent)", "setting": "[6]", "value": 0.293}]}
{"sequence": "TCCAGCAATAGCATCATCCTGA", "values": [{"measurement": "sensor-assay potency score (higher = more potent)", "setting": "[6]", "value": -0.521}]}
{"sequence": "TTGTTGGTAATGAACATTGAGC", "values": [{"measurement": "sensor-assay potency score (higher = more potent)", "setting": "[8]", "value": -1.13}]}
{"sequence": "TAAATGTTGACAATGCTTCAGG", "values": [{"measurement": "sensor-assay potency score (higher = more potent)", "setting": "[8]", "value": 0.0203}]}
{"sequence": "TTAACTTTAAGTCTCTTAGAAT", "values": [{"measurement": "sensor-assay potency score (higher = more potent)", "setting": "[5]", "value": -1.22}]}
{"sequence": "TAGAAATCTACTTCTATGGCAC", "values": [{"measurement": "sensor-assay potency score (higher = more potent)", "setting": "[6]", "value": 0.539}]}
{"sequence": "TTGATTAATACCACATCTGGAA", "values": [{"measurement": "sensor-assay potency score (higher = more potent)", "setting": "[5]", "value": -0.0213}]}
{"sequence": "TAACAGACTTTCTGGATGCTGC", "values": [{"measurement": "sensor-assay potency score (higher = more potent)", "setting": "[6]", "value": -0.475}]}
{"sequence": "TAAAAGTATCCTAATACTCAGG", "values": [{"measurement": "sensor-assay potency score (higher = more potent)", "setting": "[6]", "value": -0.84}]}
{"sequence": "TTGACTTAAACTTTCAAGGCAT", "values": [{"measurement": "sensor-assay potency score (higher = more potent)", "setting": "[8]", "value": 0.797}]}
